In PubChem BioAssay AID1220 (Sanford-Burnham Center for Chemical Genomics, 2008):
In all, about 190,000 compounds went through this assay and about 1,300 (0.68%) were called active. This is one part of a sample in which actives are shown more often than they occur. A number with no mark means an inactive call. Cut-off read from the data, not from the text of the source: active = inhibition above about 50%; inactive = the rest.

Target: Mannose-6-phosphate isomerase (Homo sapiens) (UniProt P34949)
Assay: human PMI inhibitors, high substrate, primary screen, biochemical, fluorescence intensity, high mannose 6-phosphate (AID 1220)
Conditions: recombinant PMI enzyme, coupled fluorescence intensity; at 20 µM; stronger effect = higher value

Sequence of Mannose-6-phosphate isomerase (Homo sapiens) (P34949 whole entry, looked up): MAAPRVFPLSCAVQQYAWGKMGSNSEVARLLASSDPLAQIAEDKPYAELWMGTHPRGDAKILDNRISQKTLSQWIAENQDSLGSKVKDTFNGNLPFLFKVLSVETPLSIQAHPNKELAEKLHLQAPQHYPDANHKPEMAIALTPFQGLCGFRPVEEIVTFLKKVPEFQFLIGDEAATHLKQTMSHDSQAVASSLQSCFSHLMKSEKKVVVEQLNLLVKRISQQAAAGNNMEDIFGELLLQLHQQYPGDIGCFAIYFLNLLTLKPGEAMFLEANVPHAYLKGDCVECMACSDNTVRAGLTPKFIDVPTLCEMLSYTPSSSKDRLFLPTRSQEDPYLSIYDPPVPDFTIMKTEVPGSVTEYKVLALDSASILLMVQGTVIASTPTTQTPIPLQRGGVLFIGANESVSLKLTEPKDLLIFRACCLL

SMILES | inhibition
O=C1C=C(Nc2ccccc2)c2ccccc2C1=O | 64.6% (active)
CC1(CC(=O)N/N=C/c2ccc(OCc3ccc(Cl)cc3Cl)cc2)OCCCO1 | 10.6%
CCn1cc(S(=O)(=O)CC(=O)Nc2ccc(C)cc2)c2ccccc21 | -0.5%
Cc1nnc(N/N=C/c2ccc([N+](=O)[O-])cc2)n1N | 68.7% (active)
Cc1ccc(Cl)cc1-c1ccc(C=Nc2ccc(N3CCOCC3)cc2)o1 | 52.4% (active)
CC(C)C(=O)NC(NC(=O)C(C)C)c1ccc([N+](=O)[O-])cc1 | -13.1%
CNc1ccc(Br)cc(C(=O)/C=C/c2cccc(Cl)c2Cl)c1=O | 24.7%
O=S(=O)(Nc1cc(Sc2cccc3cccnc23)c(O)c2ccccc12)c1ccccc1 | 63.7% (active)
Cc1cccc[n+]1C1C(c2ccccc2)C(C#N)=C(C(=C=[N-])C#N)NC1(O)C1CC1 (stereo unspecified) | 50.8% (active)
CN(Cc1cc([N+](=O)[O-])c2cccnc2c1O)C1CCCCC1 | 51.8% (active)
C=CCNC(=S)Nc1cccc(NC(=S)NCC=C)c1 | 5.5%
Fc1ccc2nc(C3CCN(Cc4nc(CC5CC5)no4)CC3)[nH]c2c1 | -5.1%
O=[N+]([O-])c1ccc(COc2cccc(CNc3ccc(F)cc3)c2)cc1 | -3.6%
O=C(c1ccccc1)c1cccc(NC(=O)c2ccc(Br)o2)c1 | 6.2%
CCOC(=O)c1c(/N=C/c2cccc(C)c2O)sc2c1CCN(C)C2 | -2.3%
C/C(CCc1ccco1)=N\NC(=O)CNc1cccc2ccccc12 | 56% (active)
Oc1ccc(/C=N/Nc2nc(N3CCCCCC3)nc(N3CCCCCC3)n2)c(O)c1 | 19.9%
COCCNC(=O)c1c(N)n(-c2cccc(C)c2)c2nc3ccccc3nc12 | 25.9%
COc1cccc(C=Nc2cc(C)cc(C)c2)c1O | 17.1%
C=CCSC1=N/C(=C\c2ccc(C)o2)C(=O)S1 | 7.9%
C/C(=N\NC(=O)C(=O)Nc1ccc(C)cc1)c1ccncc1 | -7.3%
Cc1ccccc1-n1c(-c2ccncc2)n[nH]c1=S | -11.7%
CCOC(=O)COc1ccc(/C=C/[N+](=O)[O-])c(OCC(=O)OCC)c1 | 1.7%
CCCCc1cc(=O)oc2cc(C)cc(O)c12 | 7.5%
CCS(=O)(=O)N1CCN(S(=O)(=O)c2ccccc2)CC1 | 1.8%
N#CC1=C(N)Oc2c(ccc3ccccc23)C1c1cccs1 (stereo unspecified) | 3.4%

SMILES | inhibition
Fc1ccc(COc2cccc(CNCc3ccncc3)c2)cc1 | -15.5%
O=C(CNCc1ccccn1)Nc1cc(S(=O)(=O)N2CCCCC2)ccc1Cl | 55.4% (active)
Cc1ccc(N2C(=O)C(O)(C(F)(F)F)C3=C2CC(C)(C)CC3=O)cc1C (stereo unspecified) | -10%
Cc1nc2cc3nc(C(F)(F)F)[nH]c3cc2[nH]1 | 52.2% (active)
O=C(c1ccccc1)c1coc2c1C(=O)c1ccccc1C2=O | 30.7%
COc1ccc(Cc2nc(-c3ccc(-n4cccc4)cc3)no2)cc1 | -0.1%
Cc1ccc(Cl)cc1NC1=C/C(=N\S(=O)(=O)c2cccs2)c2ccccc2C1=O | 16.4%
CN(C)c1cccc(C(=O)NC2CCCCCC2)c1 | 5.6%
S=C(Nc1cccc2ccccc12)NC1CCCCC1 | 48.3%
O=C1NC(=S)S/C1=C\c1ccc(SCc2ccco2)o1 | 7.7%
COc1cc(/C(C)=N/Nc2ccc(C(=O)O)cc2)cc(OC)c1OC | -109%
COc1ccc(/C=N/NC(=O)c2nn(-c3ccc(Cl)cc3)c(=O)c3c(N)scc23)cc1 | 41.9%
Cn1c(=O)c2cc(S(=O)(=O)NC(C(=O)Nc3cccc(F)c3)c3ccccc3)ccc2n(C)c1=O (stereo unspecified) | 1.9%
O=C(Nc1cccc(S(=O)(=O)N2CCCCC2)c1)c1ccc(OCC2CCCO2)cc1 (stereo unspecified) | 2.6%
CC(C)c1ccc(C2=C(O)c3ccccc3C(=O)C2=O)cc1 | 22.2%
CC(CCc1ccccc1)NC(=O)CN1CCN(c2ccc(O)cc2)CC1 (stereo unspecified) | 65.2% (active)
Cc1ccc2[nH]c(=O)c(-c3nc4cc(C)ccn4c3NCc3ccco3)cc2c1 | 53.7% (active)
OC(CNc1ccccc1)Cn1ccc2ccccc21 (stereo unspecified) | 7.5%
CCN(CC)CCOC(=O)c1ccc(NC(=O)CNC(=O)C2CCCCC2)cc1 | -12.4%
COc1ccc(CCC(=O)N2c3ccccc3CC2C)cc1 (stereo unspecified) | 14.3%
COc1cccc(=O)c2c(C)n(-c3cc(C)cc(C)c3)c(C)c12 | 29.9%
Cc1cc(N2CCN(C)CC2)nc2ccc(NC(=S)N3CCCCC3)cc12 | 53.5% (active)
C=CCc1cccc(C=Nc2cc(Br)ccc2O)c1O | 57% (active)
CCOC(=O)c1cc2c(ccn2C)n1CC(=O)N1CCCC(C)C1 (stereo unspecified) | 7.2%
Cc1ccc(/C=C(/C#N)C(=O)NC(=O)Oc2ccccc2)cc1 | 3.4%
CCC(=O)Nc1ccc(NC(=S)NC(=O)Cc2ccccc2)cc1 | 6%

SMILES | inhibition
O=C(c1cnn(-c2ccccc2)c1)c1ccc2ccccc2c1O | 23.1%
O=C(CCCCn1c(=O)c2ccccc2n(CC(=O)Nc2cccc(F)c2)c1=O)NCc1ccco1 | 9.4%
C=CCNC(=S)N1CCC(C(=O)c2ccc3c(c2)OCCO3)CC1 | 12.3%
Nc1ccc(NC(=O)c2ccco2)c(Cl)c1 | -1.2%
CC(C)OCCCNC(=S)NNC(=O)C(c1ccccc1)c1ccccc1 | -14.8%
CCc1sc(C(=O)NCCc2ccc(S(N)(=O)=O)cc2)cc1Br | 7.3%
COc1ccccc1CNC(=O)COc1ccc([N+](=O)[O-])cc1 | 2.1%
Fc1ccc(C2CCCCN2Cc2nc(CC3CC3)no2)cc1 (stereo unspecified) | 1.9%
COCCn1c(N)c(C(=O)OCc2ccccc2)c2nc3ccccc3nc21 | 49.4%
CN(C)N1C(N)=C(C#N)C(c2ccsc2)C2=C1CC(C)(C)CC2=O (stereo unspecified) | 18.1%
COc1ccc(OC/C(O)=C(\C#N)c2nc3ccccc3[nH]2)cc1 | 1.2%
CNc1ccc(/C=C(\C#N)c2ccccn2)cc1[N+](=O)[O-] | -3.1%
CC(C(=O)NC1CCCC1)N(Cc1ccco1)C(=O)c1snc(C(=O)NC2CCCC2)c1N (stereo unspecified) | 4%
COCCn1c(Br)nc2c1c(=O)n(C)c(=O)n2C | 0.3%
COc1ccc2c(c1)CC/C(=C/c1cc(OC)c(OC)c(OC)c1)C2=O | 52.2% (active)
Oc1oc(-c2cccc3ccccc23)nc1/C=N/c1nccs1 | 9.5%
COCCN=C1NN=C(c2cc(C)n(CC3CCCO3)c2C)CS1 (stereo unspecified) | 54.9% (active)
Cc1onc(-c2ccccc2)c1C(=O)N1CCN(C(=O)c2ccco2)CC1 | 2%
CC(C)(C)[C@H]1C=C(C(=O)N2CCN(Cc3ccc4c(c3)OCO4)CC2)O[C@@H](OCc2ccc(CO)cc2)C1 | 2.7%
c1ccc2c(Nc3ccc4c(c3)OCCO4)c3c(nc2c1)CCC3 | 12.8%
O=C(c1cc(-c2ccco2)on1)N1CCN(c2ccccc2)CC1 | 53.3% (active)
CCOc1ccc(C(C)NC(=O)CCC(=O)O)cc1 (stereo unspecified) | 1.9%
N#Cc1nc(-c2ccc(Cl)cc2)oc1N1CCCCC1 | -8.5%
COC(=O)Cc1c(C)c2ccc(OCC(=O)N(C)C)cc2oc1=O | -8.1%
